Pol kappa inh-1: inhibitors of human DNA polymerase kappa | Q9UBT6 | purified Pol kappa, fluorescent DNA synthesis assay, 10 min | Potency, µM (doses to about 107 µM), for the others: at the top dose activity, negative = inhibition, usual class: inhibitors | 0.53% of 400,000 active | AID 588579; also: potency is read from the fitted curve at half-maximal effect; % is scaled to controls: 0 for no effect and ±100 for the full control effect
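Activity was followed as the change in fluorescence between reads at 0 and 10 min after starting the reaction with 50 nM substrate. Beforehand, 10 nM polymerase had been preincubated with compound for 15 min at room temperature.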
GLS inhibitor: glutaminase GLS (human) inhibition. Potency, µM (highest dose often 45.5 µM), for the others: top-dose activity change, negative = inhibition, usual class: inhibitors. AID 624170. O94925. GLS enzymatic activity, qHTS titration. 0.21% of 410,000 active; also: potency is read from the fitted curve at half-maximal effect; % is scaled to controls: 0 for no effect and ±100 for the full control effect
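hKGA in 45 mM KH2PO4 (pH 8.2), 0.02% Tween-20 with compound, then 1mM L-Glutamine (stock as added) plus glutamate oxidase/HRP/Amplex red coupling mix. Fluorescence read initially and after 30 min at RT; signal change reflects glutamate formation.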
GCN5L2 inh: GCN5L2 (KAT2A) acetyltransferase inhibition | Q92830 | GCN5L2 HAT assay, ThioGlo1 CoA-SH fluorescence | Potency, µM (series often up to 58.9 µM), for inactives: at the highest dose activity change, negative = inhibition, most hits filed as inhibitors | 0.21% of 390,000 active | AID 504327; also: potency is read from the fitted curve at half-maximal effect; % is scaled to controls: 0 for no effect and ±100 for the full control effect
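Titration-based screen in which CoA formation is detected via maleimide probe ThioGlo1 (50uM) turning fluorescent on thiol reaction; substrates H3(1-25) 75uM and acetyl-CoA 70uM, GCN5L2 20nM, 20 min incubation at room temperature.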
Pol eta inh-1: inhibitors of human DNA polymerase eta | Q9Y253 | 1.2% of 390,000 active | recombinant Pol eta, fluorescent DNA replication assay | Potency, µM (series often up to 114 µM), without a hit: top-dose activity change, negative = inhibition, usual class: inhibitors; also: potency is read from the fitted curve at half-maximal effect; % is scaled to controls: 0 for no effect and ±100 for the full control effect
Target sequence (Q9Y253 whole entry, looked up): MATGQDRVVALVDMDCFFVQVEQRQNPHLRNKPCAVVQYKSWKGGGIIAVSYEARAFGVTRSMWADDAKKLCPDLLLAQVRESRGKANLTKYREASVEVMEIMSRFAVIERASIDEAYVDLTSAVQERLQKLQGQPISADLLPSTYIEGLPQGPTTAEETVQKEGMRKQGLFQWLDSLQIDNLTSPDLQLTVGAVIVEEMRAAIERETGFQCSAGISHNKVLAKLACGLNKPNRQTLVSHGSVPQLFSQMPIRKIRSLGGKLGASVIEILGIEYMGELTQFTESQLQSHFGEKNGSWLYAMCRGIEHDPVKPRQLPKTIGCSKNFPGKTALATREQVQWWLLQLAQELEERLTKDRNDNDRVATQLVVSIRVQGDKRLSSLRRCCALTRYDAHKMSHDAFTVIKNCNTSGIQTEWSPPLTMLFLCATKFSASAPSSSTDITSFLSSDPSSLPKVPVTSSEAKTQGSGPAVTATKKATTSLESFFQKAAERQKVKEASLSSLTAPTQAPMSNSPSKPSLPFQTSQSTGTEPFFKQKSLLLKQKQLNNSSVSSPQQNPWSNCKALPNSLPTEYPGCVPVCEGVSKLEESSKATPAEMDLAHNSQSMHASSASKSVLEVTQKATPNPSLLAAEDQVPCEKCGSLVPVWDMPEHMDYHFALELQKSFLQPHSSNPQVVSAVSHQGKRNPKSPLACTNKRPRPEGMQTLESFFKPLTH
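Pol eta (10 nM) was preincubated with compounds for 15 min at room temperature, after which fluorescent replication substrate (50 nM final) was added to start the reaction. Fluorescence was read kinetically at 0 and 10 min.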
Pol beta inh-1: blocks human DNA polymerase beta activity. 1.3% of 340,000 active. P06746. AID 485314. Potency, µM (top dose mostly 114 µM), for inactives: at the top dose activity change, negative = inhibition, usual class: inhibitors. Pol beta primer extension/strand displacement, fluorescence kinetic; also: potency is read from the fitted curve at half-maximal effect; % is scaled to controls: 0 for no effect and ±100 for the full control effect
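Preincubation: enzyme (10 nM) with compound, 15 min, RT. Reaction: substrate added to 50 nM final. Reads: 0 and 10 min. Analysis: normalized, Hill fit.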
POLI inh: inhibitors of human DNA polymerase iota. Q9UNA4. Pol iota fluorescent replication assay, 10 min. 1% of 390,000 active. AID 588590. Potency, µM (top dose mostly 115 µM), for the others: at the highest dose activity, negative = inhibition, most hits filed as inhibitors; also: potency is read from the fitted curve at half-maximal effect
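Fluorescent replication assay read twice, at 0 min and 10 min after adding 50 nM (final) substrate. Enzyme (10 nM) and compounds were first incubated 15 min at room temperature; enzyme-free buffer wells were negative controls.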
Pol beta inh-2: Validate hits inhibiting human DNA polymerase beta | 87% of 250 active | Pol beta primer extension/strand displacement, fluorescence kinetic | AID 540280 | Potency, µM, actives largely listed as inhibitors | shares compounds with Pol beta inh-1; calls by dose curve; also: potency is read from the fitted curve at half-maximal effect
Klenow inh: inhibits Klenow fragment polymerase in counter-screen; shares compounds with Pol beta inh-1; Klenow exo- polymerase counter-screen, fluorescent DNA substrate; activity change, negative = inhibition, % at 57.1 µM; 250 tested, under 10 active; AID 540300
HIV RT inh: counter-screen for DNA polymerase beta inhibitors: HIV-1 RT inhibition | 250 tested, under 10 active | AID 540301 | HIV-1 RT polymerase activity, counter-screen | shares compounds with Pol beta inh-1 | activity % (negative = inhibition, positive = activation), % at 57.1 µM
POLB valid: DNA polymerase beta inhibition, radiolabeled validation | 91% of 110 active | inhibition, % at 10 µM | shares compounds with Pol beta inh-1 | radiolabeled primer extension gel assay, phosphorimager;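 active = inhibition at 10 µM of 30% or more; inconclusive = no clear call, values can overlap the other calls; inactive = inhibition at 10 µM under 30%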
POLI cherry-pick: Human Pol iota inhibitor confirmatory assay; AID 720496; Potency, µM, hits mostly inhibitors; 77% of 1,500 active; shares compounds with Pol kappa inh-1; Pol iota primer extension, TAMRA/BHQ fluorescence; also: potency is read from the fitted curve at half-maximal effect
Pol kappa inh-2: Pol kappa (human) inhibition, cherry-pick confirmation; shares compounds with Pol eta inh-1; purified Pol-kappa, fluorescent strand-displacement substrate; 76% of 920 active; AID 720501; Potency, µM, most hits filed as inhibitors; also: potency is read from the fitted curve at half-maximal effect
Pol eta inh-2: confirmation of human DNA polymerase eta inhibitors | shares compounds with Pol eta inh-1 | Pol eta primer extension, TAMRA/BHQ fluorescence, 10 min | Potency, µM, most hits filed as inhibitors | 64% of 2,600 active; also: potency is read from the fitted curve at half-maximal effect
* = called active by the depositor; [ ] = another dose, or the depositor's remark. Rows were chosen to be rich in hits. Some 2.4% of all compounds tested hit in one or more screens of this group. Unless noted, calls follow the shape of the dose curve; as a rule, active = well fitted curve in the direction sought with a large enough effect; inconclusive = small, poorly fitted or top-dose-only effect, or another doubt; inactive = no such curve, though single readings can be large; an effect the other way counts as inactive or inconclusive.

How did CC(=O)Nc1ccc(C(=O)Nc2cccc(-c3cnc4ccccc4n3)c2)cc1 do in these assays?
Pol kappa inh-1: -12%; GLS inhibitor: -2%; GCN5L2 inh: -10%; Pol eta inh-1: inconclusive; Pol beta inh-1: 4.5µM*; POLI inh: 1%; Pol beta inh-2: 14*; Klenow inh: -31; HIV RT inh: -10; POLI cherry-pick: 30*; Pol kappa inh-2: 47*; Pol eta inh-2: inconclusive

How did Cc1oc(-c2ccc(C(=O)NCc3ccccc3)cc2)nc1CN1CCc2ccccc21 do in these assays?
Pol kappa inh-1: -5%[60.1 µM]; GLS inhibitor: 17%; GCN5L2 inh: -11%; Pol eta inh-1: -11%; Pol beta inh-1: 22%; POLI inh: 14%

What do the screens show for `CCCCc1cc(=O)oc2cc(C)c(CN3CCCC3)c(O)c12`?
Pol kappa inh-1: inconclusive; GLS inhibitor: inconclusive; GCN5L2 inh: inconclusive; Pol eta inh-1: 20µM*; Pol beta inh-1: 5µM*; POLI inh: 11µM*; Pol beta inh-2: 35*; Klenow inh: 1; HIV RT inh: 12; Pol eta inh-2: 30*

What do the screens show for `O=C(Nc1nnc(S(=O)(=O)N2CCCc3ccccc32)s1)c1ccc(Cl)cc1`?
Pol kappa inh-1: 3%; GLS inhibitor: 4%; GCN5L2 inh: 2%; Pol eta inh-1: inconclusive; Pol beta inh-1: 12%; POLI inh: 17%; Pol kappa inh-2: inconclusive

Results for CC(C)Cn1c(N)c(C(=O)COC(=O)c2cc(-c3ccco3)nc3ccccc23)c(=O)n(C)c1=O ?
Pol kappa inh-1: inconclusive; GLS inhibitor: inconclusive; GCN5L2 inh: inconclusive; Pol eta inh-1: 18µM*; Pol beta inh-1: 14µM*; POLI inh: 25µM*; Pol beta inh-2: 11*; Klenow inh: -7; HIV RT inh: -16; Pol eta inh-2: 48*

How did CSc1nc(SCC(=O)O)c2sc3nc(-c4ccccc4)c4c(c3c2n1)CCC4 do in these assays?
Pol kappa inh-1: inconclusive; GLS inhibitor: 14µM*; GCN5L2 inh: inconclusive; Pol eta inh-1: inconclusive; Pol beta inh-1: 2.5µM*; POLI inh: inconclusive; Pol beta inh-2: 4*; Klenow inh: inconclusive; HIV RT inh: -3; POLI cherry-pick: 15*; Pol eta inh-2: 67*

What do the screens show for `COCCn1c(C)cc(C(=O)COC(=O)c2cc3c(s2)CCC3)c1C`?
Pol kappa inh-1: 40µM*; GLS inhibitor: -17%; GCN5L2 inh: -12%; Pol eta inh-1: 8.9µM*; Pol beta inh-1: 10µM*; POLI inh: inconclusive; Pol beta inh-2: 32*; Klenow inh: -23; HIV RT inh: 26; POLB valid: 84*; POLI cherry-pick: 38*; Pol eta inh-2: 67*

Results for C/C(=N\NC(=O)c1cc(C)nc2ccccc12)c1ccco1 ?
Pol kappa inh-1: -6%; GLS inhibitor: -6%; GCN5L2 inh: -1%; Pol eta inh-1: -2%; Pol beta inh-1: inconclusive; POLI inh: 145%

How did COc1ccc(-c2oc3ccccc3c(=O)c2O)cc1 do in these assays?
Pol kappa inh-1: -5%[19.4 µM]; GCN5L2 inh: -1%

How did COc1ccccc1-c1nc2c(c(SCC(=O)Nc3ccc(C)c(C)c3)n1)Cc1c(CO)cnc(C)c1O2 do in these assays?
Pol kappa inh-1: -11%; GLS inhibitor: -13%; GCN5L2 inh: -9%; Pol eta inh-1: inconclusive; Pol beta inh-1: 0%; POLI inh: -2%; POLI cherry-pick: inconclusive; Pol eta inh-2: inconclusive

What do the screens show for `O=C(O)c1ccc(/C=C2\COc3ccccc3C2=O)cc1`?
Pol kappa inh-1: 2%; GLS inhibitor: 9%; GCN5L2 inh: -9%; Pol eta inh-1: inconclusive; Pol beta inh-1: 10%; POLI inh: inconclusive; Pol eta inh-2: inconclusive

Results for CN1C(C(=O)Nc2ccccn2)C(=O)c2sc(Cl)cc2S1(=O)=O (stereo not given) ?
Pol kappa inh-1: -10%[60.1 µM]; GLS inhibitor: 0%; GCN5L2 inh: 3%

What do the screens show for `CO/N=C(\C(=O)N[C@@H]1C(=O)N2C(C(=O)O)=C(COC(C)=O)CS[C@@H]12)c1csc(N)n1`?
Pol kappa inh-1: inconclusive; GLS inhibitor: -12%; GCN5L2 inh: 0%

How did Cc1cc(=O)oc2cc(OCc3ccc(C(=O)OCC(=O)NC4CCS(=O)(=O)C4)cc3)ccc12 (stereo not given) do in these assays?
Pol kappa inh-1: 79µM*; GLS inhibitor: 37%; GCN5L2 inh: -23%; Pol eta inh-1: 22µM*; Pol beta inh-1: 3.5µM*; POLI inh: 20µM*; Pol beta inh-2: 25*; Klenow inh: -20; HIV RT inh: -4; POLB valid: 75*; POLI cherry-pick: 38*; Pol eta inh-2: 27*

Results for CCc1ccccc1NNC(=O)c1sccc1Cl ?
Pol kappa inh-1: -2%; POLI inh: 14%

Bioassay records deposited in PubChem BioAssay by National Center for Advancing Translational Sciences (NCATS).
